In PubChem BioAssay (Tox21):
Values joined by “and” are separate entries in the source; they are usually repeats but may differ in a detail not shown here. Equal values may be shown once. Results filed as inconclusive are left out. A structure can be active in one record and inactive in another. Active and inactive are the calls of the source. Unless noted, calls come from the whole dose curve.

How the values were obtained:
[1] = Nuclear factor erythroid 2-related factor 2/antioxidant responsive element (Nrf2/ARE) small molecule agonists: qHTS cell viability counter screen in human keratinocytes (AID 1919968; active = well fitted curve in the direction sought with a large enough effect in the repeat runs; an effect the other way counts as inactive or inconclusive; note: nearly all actives have a fitted effect of over 55% in size; note: potency is the fitted concentration of half-maximal effect)
Procedure, shortened: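 KeratinoSens cells (HaCaT keratinocytes stably carrying an ARE-luciferase reporter) were seeded at 1,500 cells/well and rested 5 h at 37 C/5% CO2. They were then exposed to compounds in DMSO for 23 h. Viability was read by CellTiter-Fluor fluorescence after 1 h.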

[2] = target: Gonadotropin-releasing hormone receptor (Homo sapiens) (UniProt P30968); test: Human gonadotropin-releasing hormone receptor (GnRHR) small molecule agonists, calcium flux assay in GnRHR-HEK293 cells (AID 1920063); note: nearly all actives have a fitted effect of over 35% in size
Procedure, shortened: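 HEK293 cells stably expressing human GnRHR were plated 18 h at 37 °C, loaded with calcium dye 1 h at 37 °C, then given compound in agonist mode; fluorescence (Ex/Em 480/540) read kinetically for 3 min at 1 s intervals.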

[3] = target: KiSS-1 receptor (Homo sapiens) (UniProt Q969F8); test: Human kisspeptin (KISS1R) small molecule agonists, calcium flux assay in KISS1R-HEK293 cells (AID 1920064; active = well fitted curve in the direction sought with a large enough effect in the repeat runs; an effect the other way counts as inactive or inconclusive)
Procedure, shortened: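 HEK293 cells stably expressing human KISS1R were plated 18 h at 37 °C, loaded with calcium dye for 1 h at 37 °C, then given compound by pin tool. Fluorescence (Ex/Em 480/540) was read kinetically for 3 min.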

[4] = G protein-coupled receptor (GPCR) small molecule agonists, calcium flux assay: HEK293 wild type cell line counter screen (AID 1920065)
Procedure, shortened: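 Cells were plated and cultured 18 h at 37 C/5% CO2, then loaded with calcium dye for 1 h at 37 C. Compounds in DMSO were pin-transferred in agonist mode, and fluorescence (Ex/Em 480/540) was read kinetically for 3 min at 1 s intervals.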

[5] = p53 small molecule agonists, cell-based qHTS assay with human liver microsomes (AID 1963577)
Procedure, shortened: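 Compounds act here after metabolic activation: human liver microsomes and NADPH, both at 0.5 mg/mL final, were co-added to p53RE-bla cells. Incubation ran 16 h at 37 C, followed by LiveBLAzer detection.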

[6] = p53 small molecule agonists, cell-based qHTS assay with rat liver microsomes (AID 1963578)
Procedure, shortened: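 Read-out is beta-lactamase reporter fluorescence (LiveBLAzer, 2 h, room temperature, dark) in p53RE-bla cells treated 16 h at 37 C with compound, rat liver microsomes and NADPH, both 0.5 mg/mL final.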

[7] = p53 small molecule agonists, cell-based qHTS assay with rat liver microsomes: qHTS cell viability counter screen (AID 1963580); note: nearly all actives have a fitted effect of over 45% in size
Procedure, shortened: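 HCT-116 p53RE-bla, 4,000 cells/well, 5 h pre-incubation; cpd + rat liver microsomes 0.5 mg/mL + NADPH 0.5 mg/mL (final); 16 h, 37 C; CellTiter-Glo, 30 min RT; luminescence.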

[8] = p53 small molecule agonists, cell-based qHTS assay: qHTS cell viability counter screen (AID 1963581); note: nearly all actives have a fitted effect of over 45% in size
Procedure, shortened: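 p53RE-bla HCT-116 cells were exposed to compounds for 16 h at 37 C; after the beta-lactamase FRET read in the same wells, CellTiter-Glo was added and luminescence (intracellular ATP) read after 30 min at room temperature.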

[9] = p53 small molecule agonists, cell-based qHTS assay (AID 1963582; active = well fitted activation curve with a large enough effect in the signal ratio in the repeat runs, not every such curve was filed as active; the % refers to the signal ratio)
Procedure, shortened: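 p53RE-bla beta-lactamase reporter cells rested 5 h at 37 C/5% CO2, then received compounds in DMSO by pin transfer and were incubated 16 h at 37 C. LiveBLAzer B/G FRET substrate was loaded for 2 h at room temperature before fluorescence reading.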

[10] = cAMP Responsive Elements (CRE) small molecule agonists, cell-based qHTS assay (AID 1963590)
Procedure, shortened: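 CRE-bla HEK 293T cells in DMEM with 10% dialyzed FBS, NEAA, pyruvate and 25 mM HEPES were plated 18 h at 37 C/5% CO2, then exposed to compounds in DMSO for 3 h before LiveBLAzer B/G FRET substrate addition.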

[11] = cAMP Responsive Elements (CRE) small molecule antagonists, cell-based qHTS assay (AID 1963591; active = well fitted inhibition curve with a large enough effect in the signal ratio in the repeat runs, not every such curve was filed as active; the % refers to the signal ratio)
Procedure, shortened: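 CRE-bla HEK293T cells were plated 18 h at 37 °C/5% CO2, pinned with compound in DMSO, then stimulated with NKH477 at 0.25 uM final for 3 h. LiveBLAzer B/G FRET substrate was added and plates incubated 2 h at room temperature.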

[12] = target: Beta-2 adrenergic receptor (Homo sapiens) (UniProt P07550); test: Adrenergic beta2 receptor (ADRB2) small molecule antagonists, cell-based qHTS assay (AID 1963592); note: series mostly up to about 92 µM; nearly all actives have a fitted effect of over 50% in size
Procedure, shortened: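 Cells (CHO, stable ADRB2 overexpression) incubated 18-20hr at 37C; compounds added from DMSO; agonist mix (1nM isoproterenol, 100uM IBMX, 25uM Ro-20-1724) added; 0.5hr RT; d2-cAMP and anti-cAMP-cryptate added; 1hr RT; 665/615 nm read.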

[13] = target: Beta-2 adrenergic receptor (Homo sapiens) (UniProt P07550); test: Adrenergic beta2 receptor (ADRB2) small molecule agonists, cell-based qHTS assay (AID 1963593);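 note: CHO cells stably overexpressing human ADRB2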
Procedure, shortened: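 CHO cells stably over-expressing ADRB2 were plated overnight at 37C, then dosed with compounds plus a stimulation mix containing 100uM IBMX and 25uM Ro-20-1724 for 0.5hr at room temperature. cAMP was measured by HTRF competition, 1hr.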

[14] = target: D(2) dopamine receptor (Homo sapiens) (UniProt P14416); test: Dopamine D2 receptor (DRD2) small molecule agonists, cell-based qHTS assay (AID 1963594); note: nearly all actives have a fitted effect of over 35% in size
Procedure, shortened: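 cAMP accumulation in DRD2-HEK293 cells measured by HTRF after 1 h detection; compounds added 10 min before NKH477 (200nM […]) forskolin-analogue stimulation, 30 min at room temperature, with Ro20-1724 present at 0.1 mM final.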

[15] = target: D(2) dopamine receptor (Homo sapiens) (UniProt P14416); test: Dopamine D2 receptor (DRD2) small molecule antagonists, cell-based qHTS assay (AID 1963595; active = well fitted inhibition curve with a large enough effect in the signal ratio in the repeat runs, with a control signal flat; the % refers to the signal ratio)
Procedure, shortened: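 Antagonist mode in DRD2-HEK293 cells: after compound addition with 0.1 mM Ro20-1724, cells received quinpirole (12 nM) and NKH477 (200 nM) for 30 min at room temperature; HTRF cAMP read after 1 h detection.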

[16] = p53 small molecule agonists, cell-based qHTS assay with human liver microsomes: qHTS cell viability counter screen (AID 1963579); note: nearly all actives have a fitted effect of over 45% in size
Procedure, shortened: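 Cells carrying the p53 response-element beta-lactamase reporter are treated for 16 h at 37 C with test compounds in the presence of human liver microsomes and NADPH (both 0.5 mg/mL final); ATP-based CellTiter-Glo luminescence then reports viability.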

[17] = target: 5-hydroxytryptamine receptor 2A (Homo sapiens) (UniProt P28223); test: 5-hydroxytryptamine receptor 2A (HTR2A) small molecule antagonists, cell-based qHTS assay (AID 1963586); note: nearly all actives have a fitted effect of over 45% in size
Procedure, shortened: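 Antagonist-mode intracellular calcium assay: DOI (4 nM) added after 5 min compound pre-incubation at room temperature to dye-loaded HTR2A-CHO cells. Fluorescence followed for 3 min, sampled every second.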

[18] = target: Muscarinic acetylcholine receptor M1 (Homo sapiens) (UniProt P11229); test: Cholinergic receptor muscarinic 1 (CHRM1) small molecule antagonists, cell-based qHTS assay (AID 1963588); note: nearly all actives have a fitted effect of over 40% in size; note: potency is the fitted concentration of half-maximal effect
Procedure, shortened: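 CHRM1-CHO calcium-flux assay, antagonist mode. Cells were seeded 18 h, dye-loaded 1 h at 37 C and given compound for 5 min at RT, then acetylcholine was added at 50nM. FDSS fluorescence was read 3 min; 15 concentrations, three runs.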

[19] = target: Muscarinic acetylcholine receptor M1 (Homo sapiens) (UniProt P11229); test: Cholinergic receptor muscarinic 1 (CHRM1) small molecule agonists, cell-based qHTS assay (AID 1963589); note: nearly all actives have a fitted effect of over 35% in size
Procedure, shortened: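 CHO cells stably expressing human CHRM1, seeded 18 h at 37 C/5% CO2, dye-loaded 1 h at 37 C, then given compound in agonist mode; intracellular calcium fluorescence read kinetically at 1 s intervals. Fifteen concentrations, three independent runs.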

[20] = target: 5-hydroxytryptamine receptor 2A (Homo sapiens) (UniProt P28223); test: 5-hydroxytryptamine receptor 2A (HTR2A) small molecule agonists, cell-based qHTS assay (AID 1963587); note: nearly all actives have a fitted effect of over 30% in size
Procedure, shortened: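 Kinetic calcium-flux fluorescence (2 min, 1 sec intervals) after compound addition in agonist mode. HTR2A-CHO cells were cultured 18 h, then dye-loaded 1 h at 37 C.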

Measured: Potency

KiSS-1 receptor (Homo sapiens), sequence (Q969F8 whole entry, looked up): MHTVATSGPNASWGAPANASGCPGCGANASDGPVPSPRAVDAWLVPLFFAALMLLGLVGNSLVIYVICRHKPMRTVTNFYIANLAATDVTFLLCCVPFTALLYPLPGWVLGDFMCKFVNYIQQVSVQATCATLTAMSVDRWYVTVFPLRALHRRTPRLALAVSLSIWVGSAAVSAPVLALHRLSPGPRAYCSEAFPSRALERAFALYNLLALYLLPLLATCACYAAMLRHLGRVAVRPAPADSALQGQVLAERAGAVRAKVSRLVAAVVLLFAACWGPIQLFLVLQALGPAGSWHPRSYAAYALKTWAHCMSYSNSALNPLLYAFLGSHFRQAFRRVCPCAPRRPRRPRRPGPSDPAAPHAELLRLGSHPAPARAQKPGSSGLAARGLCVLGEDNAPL
Beta-2 adrenergic receptor (Homo sapiens), sequence (P07550 whole entry, looked up): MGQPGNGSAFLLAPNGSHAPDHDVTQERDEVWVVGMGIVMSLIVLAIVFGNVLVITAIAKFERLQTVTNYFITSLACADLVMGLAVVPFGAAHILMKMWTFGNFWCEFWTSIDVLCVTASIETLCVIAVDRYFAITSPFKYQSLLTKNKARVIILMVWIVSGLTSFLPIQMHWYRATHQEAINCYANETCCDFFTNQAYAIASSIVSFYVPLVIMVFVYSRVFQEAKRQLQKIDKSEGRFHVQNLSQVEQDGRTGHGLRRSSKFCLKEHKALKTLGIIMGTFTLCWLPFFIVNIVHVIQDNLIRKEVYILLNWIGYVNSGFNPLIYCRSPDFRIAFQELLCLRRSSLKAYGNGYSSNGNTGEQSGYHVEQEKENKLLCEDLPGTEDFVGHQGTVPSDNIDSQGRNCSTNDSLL
D(2) dopamine receptor (Homo sapiens), sequence (P14416 whole entry, looked up): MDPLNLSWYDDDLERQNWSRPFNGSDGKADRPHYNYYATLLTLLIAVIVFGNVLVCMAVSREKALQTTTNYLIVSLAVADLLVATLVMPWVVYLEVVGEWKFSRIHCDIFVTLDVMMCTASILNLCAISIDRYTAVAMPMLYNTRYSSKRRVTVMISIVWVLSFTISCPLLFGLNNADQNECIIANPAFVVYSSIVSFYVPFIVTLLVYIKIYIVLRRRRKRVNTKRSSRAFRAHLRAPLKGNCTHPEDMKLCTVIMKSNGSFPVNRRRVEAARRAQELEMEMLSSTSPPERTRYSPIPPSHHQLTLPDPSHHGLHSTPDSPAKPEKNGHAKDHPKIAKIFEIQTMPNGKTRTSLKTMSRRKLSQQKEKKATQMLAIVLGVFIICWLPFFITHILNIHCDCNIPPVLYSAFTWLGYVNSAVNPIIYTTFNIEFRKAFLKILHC
5-hydroxytryptamine receptor 2A (Homo sapiens), sequence (P28223 whole entry, looked up): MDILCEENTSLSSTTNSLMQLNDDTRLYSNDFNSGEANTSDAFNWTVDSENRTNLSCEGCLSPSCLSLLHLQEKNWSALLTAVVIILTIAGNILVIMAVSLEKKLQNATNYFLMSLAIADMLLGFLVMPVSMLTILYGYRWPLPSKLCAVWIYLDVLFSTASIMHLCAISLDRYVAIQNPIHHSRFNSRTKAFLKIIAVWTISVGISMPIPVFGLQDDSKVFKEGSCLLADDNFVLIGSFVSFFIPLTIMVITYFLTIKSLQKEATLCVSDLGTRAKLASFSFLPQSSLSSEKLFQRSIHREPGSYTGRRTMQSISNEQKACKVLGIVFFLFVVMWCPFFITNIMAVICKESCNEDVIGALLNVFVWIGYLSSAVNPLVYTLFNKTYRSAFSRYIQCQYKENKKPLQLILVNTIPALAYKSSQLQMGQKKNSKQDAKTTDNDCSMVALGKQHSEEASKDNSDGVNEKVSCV
Gonadotropin-releasing hormone receptor (Homo sapiens), sequence (P30968 whole entry, looked up): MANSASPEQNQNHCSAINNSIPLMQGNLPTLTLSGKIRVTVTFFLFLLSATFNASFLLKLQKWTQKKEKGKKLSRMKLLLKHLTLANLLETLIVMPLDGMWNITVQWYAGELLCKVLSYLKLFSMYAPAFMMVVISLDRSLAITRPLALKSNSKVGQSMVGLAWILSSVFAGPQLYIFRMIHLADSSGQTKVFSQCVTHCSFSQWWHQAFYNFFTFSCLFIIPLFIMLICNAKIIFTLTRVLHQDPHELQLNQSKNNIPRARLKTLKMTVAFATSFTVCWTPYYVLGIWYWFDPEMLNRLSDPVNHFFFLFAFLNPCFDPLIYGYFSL
Muscarinic acetylcholine receptor M1 (Homo sapiens), sequence (P11229 whole entry, looked up): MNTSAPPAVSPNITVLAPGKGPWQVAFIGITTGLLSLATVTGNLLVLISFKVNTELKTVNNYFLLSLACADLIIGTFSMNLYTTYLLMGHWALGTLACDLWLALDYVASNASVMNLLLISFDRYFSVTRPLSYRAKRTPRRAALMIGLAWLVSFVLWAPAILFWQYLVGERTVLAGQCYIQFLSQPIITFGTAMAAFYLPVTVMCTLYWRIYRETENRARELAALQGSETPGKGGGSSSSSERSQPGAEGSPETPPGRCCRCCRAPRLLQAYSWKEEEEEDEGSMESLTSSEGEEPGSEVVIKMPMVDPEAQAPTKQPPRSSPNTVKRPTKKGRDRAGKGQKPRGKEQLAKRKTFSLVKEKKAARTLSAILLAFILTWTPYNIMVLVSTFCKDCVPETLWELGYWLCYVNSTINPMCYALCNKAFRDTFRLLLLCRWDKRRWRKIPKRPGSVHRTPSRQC

Oc1ccccc1
inactive: [1] | [2] | [3] | [4] | [5] | [6] | [7] | [8] | [9] | [10] | [11] | [12] | [13] | [14] | [15]

CCCCCCC(=O)O
inactive: [1] | [3] | [4] | [5] | [6] | [16] | [7] | [8] | [9] | [17] | [18] | [19] | [10] | [11] | [12] | [13] | [14] | [15]

C=C(CC(=O)O)C(=O)O
inactive: [1] | [2] | [3] | [4] | [6] | [16] | [7] | [8] | [17] | [20] | [18] | [19] | [10] | [11] | [12] | [13] | [14] | [15]

CCCCCCCCCCC=CC1CC(=O)OC1=O (stereo unspecified)
inactive: [1] | [2] | [3] | [5] | [6] | [16] | [8] | [17] | [20] | [18] | [19] | [10] | [11] | [12] | [14] | [15]

NC(=O)/N=N/C(N)=O
inactive: [1] | [3] | [4] | [5] | [6] | [16] | [7] | [9] | [17] | [20] | [18] | [19] | [10] | [11] | [12] | [13] | [14]

CCCCOCCOC(=O)c1ccccc1C(=O)OCCOCCCC
inactive: [2] | [3] | [4] | [5] | [6] | [16] | [7] | [9] | [17] | [20] | [18] | [19] | [10] | [11] | [12] | [13] | [14] | [15]
47.5 µM (active) and inactive: [1]

O=C1NS(=O)(=O)c2ccccc21
inactive: [1] | [3] | [4] | [16] | [7] | [8] | [17] | [20] | [18] | [19] | [10] | [11] | [12] | [14] | [15]

CC(C)[C@@H]1CC[C@@H](C)C[C@H]1O
inactive: [1] | [2] | [3] | [4] | [7] | [8] | [17] | [18] | [19] | [10] | [11] | [12] | [13] | [14] | [15]

O=C(c1cc(O)c(O)c(O)c1)c1ccc(O)c(O)c1O
inactive: [1] | [2] | [3] | [4] | [5] | [6] | [16] | [7] | [17] | [20] | [18] | [10] | [11] | [14] | [15]

CC1=CC2C3CC(C=C3C)C2C1 (stereo unspecified)
inactive: [1] | [2] | [3] | [4] | [16] | [7] | [8] | [17] | [20] | [18] | [19] | [10] | [11] | [14] | [15]

c1ccc2cc(Nc3ccc(Nc4ccc5ccccc5c4)cc3)ccc2c1
inactive: [2] | [3] | [4] | [5] | [6] | [16] | [7] | [8] | [9] | [17] | [20] | [18] | [19] | [10] | [11] | [12] | [13] | [14] | [15]

Cc1ccc(S(=O)(=O)O)cc1
inactive: [1] | [2] | [3] | [4] | [16] | [7] | [17] | [20] | [18] | [19] | [10] | [11] | [12] | [13] | [14] | [15]

CN(C)CCOC(C)(c1ccccc1)c1ccccn1 (stereo unspecified)
active: [18] 18.8 µM and 4.1 µM
inactive: [1] | [2] | [3] | [5] | [6] | [16] | [7] | [8] | [9] | [17] | [20] | [19] | [10] | [11] | [12] | [13] | [14]

CCc1ccc(CCOc2ccc(CC3SC(=O)NC3=O)cc2)nc1 (stereo unspecified)
inactive: [1] | [2] | [3] | [4] | [5] | [6] | [16] | [7] | [12] | [13] | [14] | [15]

CC(C)(C)[C@@H](O)[C@@H](Cc1ccc(Cl)cc1)n1cncn1
inactive: [2] | [3] | [4] | [5] | [6] | [16] | [7] | [9] | [17] | [20] | [18] | [19] | [10] | [11] | [12] | [13] | [14] | [15]
